# Several values for one entry are separate records, joined by “and”; a condition that tells them apart may be missing. Identical values can stand only once. Records with an inconclusive call do not appear. The source holds several records for some structures; these can differ, active in one and inactive in another. Activity calls are given as the source filed them. Unless noted, the call rests on the fitted dose curve; in most records, active means well fitted curve in the direction sought with a large enough effect in the repeat runs; inconclusive means weak or mixed curves; inactive means no such curve, though single readings can be large; an effect the other way counts as inactive or inconclusive.
# Target: Androgen receptor (Homo sapiens) (UniProt P10275)
# Sequence (P10275 whole entry, looked up): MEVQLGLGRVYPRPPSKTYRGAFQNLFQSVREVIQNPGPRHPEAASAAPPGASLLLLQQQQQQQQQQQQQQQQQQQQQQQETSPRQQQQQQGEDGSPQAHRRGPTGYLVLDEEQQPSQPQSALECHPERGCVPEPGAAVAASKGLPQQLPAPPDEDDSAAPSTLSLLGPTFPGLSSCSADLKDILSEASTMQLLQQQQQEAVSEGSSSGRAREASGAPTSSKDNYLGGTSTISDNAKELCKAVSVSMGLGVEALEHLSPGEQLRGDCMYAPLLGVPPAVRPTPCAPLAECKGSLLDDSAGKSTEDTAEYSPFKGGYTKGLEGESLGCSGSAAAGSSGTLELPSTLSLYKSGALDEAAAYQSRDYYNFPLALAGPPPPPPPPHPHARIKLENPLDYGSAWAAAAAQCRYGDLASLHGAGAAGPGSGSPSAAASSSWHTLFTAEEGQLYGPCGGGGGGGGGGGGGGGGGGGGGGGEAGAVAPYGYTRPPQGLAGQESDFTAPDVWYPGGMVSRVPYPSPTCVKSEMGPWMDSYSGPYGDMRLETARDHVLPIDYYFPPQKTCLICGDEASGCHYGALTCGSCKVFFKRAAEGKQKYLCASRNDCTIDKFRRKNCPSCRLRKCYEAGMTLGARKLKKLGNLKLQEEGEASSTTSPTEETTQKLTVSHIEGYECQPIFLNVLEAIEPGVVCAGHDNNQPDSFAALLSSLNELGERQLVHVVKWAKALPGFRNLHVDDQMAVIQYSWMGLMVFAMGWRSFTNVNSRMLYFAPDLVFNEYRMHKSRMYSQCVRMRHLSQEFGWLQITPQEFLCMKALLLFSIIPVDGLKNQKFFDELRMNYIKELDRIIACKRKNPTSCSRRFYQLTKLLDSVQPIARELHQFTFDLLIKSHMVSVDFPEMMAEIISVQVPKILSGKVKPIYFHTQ
# Assay: qHTS assay to identify small molecule antagonists of the androgen receptor (AR) signaling pathway using the MDA cell line in the presence of 0.5 nM R1881 (AID 1259243); further: nearly all actives have a fitted effect of over 50% in size; further: potency means the concentration at half of the fitted maximal effect
# Conditions: MDA-kb2 MMTV-luciferase, R1881 0.5 nM, 16 h; series mostly up to 92.4 µM; activity, negative = inhibition: at the top concentration
# Summary of the method: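 Luminescent reporter readout (ONE-Glo, 30 min, room temperature) after 16 hr co-treatment of MDA-kb2 cells with test compounds and 0.5 nM R1881 final, at 37C without CO2. The MMTV-driven luciferase responds to both AR and GR.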
# On the % scale 0 is the no-effect control and ±100 the full control effect.
SMILES,"activity, negative = inhibition",Potency
O=c1[nH]c(Cl)c(Cl)cc1Cl,15.6% (inactive),–
Cc1ccc(C)c2ccccc12,23% (inactive),–
CC(Cc1ccccc1)N(C)Cc1ccco1 (centres undefined),-0.522% [at 42.5 µM] (inactive),–
O=C(CCCCl)c1ccc(F)cc1,15.6% [at 42.5 µM] (inactive),–
O=C(NC(=O)c1ccccc1Cl)Nc1ccc(OC(F)(F)F)cc1,4.08% (inactive),–
C[C@@H]1CC2=CC(=O)CC[C@@H]2[C@H]2CC[C@@]3(C)[C@@H](CC[C@]3(C)O)[C@@H]21,14.1% [at 42.5 µM] (inactive),–
Cc1ccc([N+](=O)[O-])[c]2c1[O][Hg]2,–,2370 nM (active)
CC#C[C@]1(O)CC[C@H]2[C@@H]3C[C@H](C)C4=CC(=O)CC[C@]4(C)[C@H]3CC[C@@]21C,260% [at 42.5 µM] (inactive),–

# Target: Estrogen receptor (Homo sapiens) (UniProt P03372)
# Sequence (P03372 whole entry, looked up): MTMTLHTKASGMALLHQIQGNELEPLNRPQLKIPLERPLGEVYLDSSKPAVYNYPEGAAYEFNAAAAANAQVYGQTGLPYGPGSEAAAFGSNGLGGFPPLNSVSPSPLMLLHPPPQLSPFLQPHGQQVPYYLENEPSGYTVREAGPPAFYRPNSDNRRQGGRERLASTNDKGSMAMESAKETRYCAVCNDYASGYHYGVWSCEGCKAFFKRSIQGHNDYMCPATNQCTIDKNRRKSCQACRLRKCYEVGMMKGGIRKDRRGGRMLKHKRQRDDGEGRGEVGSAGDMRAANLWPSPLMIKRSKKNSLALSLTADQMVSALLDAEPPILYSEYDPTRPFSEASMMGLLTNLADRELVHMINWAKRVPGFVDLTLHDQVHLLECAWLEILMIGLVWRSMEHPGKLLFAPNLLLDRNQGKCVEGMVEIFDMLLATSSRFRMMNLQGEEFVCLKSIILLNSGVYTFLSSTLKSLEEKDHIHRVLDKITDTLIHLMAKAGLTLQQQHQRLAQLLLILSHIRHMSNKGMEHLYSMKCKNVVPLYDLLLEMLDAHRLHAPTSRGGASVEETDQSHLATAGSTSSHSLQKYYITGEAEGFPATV
# Assay: qHTS assay to identify small molecule antagonists of the estrogen receptor alpha (ER-alpha) signaling pathway using the BG1 cell line in the presence of 0.1 nM 17-beta-estradiol (AID 1259244); further: nearly all actives have a fitted effect of over 50% in size; further: potency means the concentration at half of the fitted maximal effect
# Conditions: VM7Luc4E2 (BG1) ERE-luciferase, antagonist mode, 0.1 nM E2, 22 h; series mostly up to 92.4 µM; activity change, negative = inhibition: at the top concentration
# Summary of the method: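 Luciferase luminescence (ONE-Glo, 30 min at room temperature) was read after 22 hr at 37C exposure to compounds plus 17beta-estradiol at 0.1 nM final. Cells were VM7Luc4E2 with endogenous ER-alpha and an ERE-driven luciferase, pre-cultured 5 days in hormone-depleted medium.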
SMILES,Potency,"activity change, negative = inhibition"
CCCCCCCCCCCCCCn1cc[n+](C)c1,612 nM (active) and 761 nM (active) and inactive,–
CSC(=O)c1c(C(F)F)nc(C(F)(F)F)c(C(=O)SC)c1CC(C)C,–,-14.2% (inactive)
CC(Cc1ccccc1)N(C)Cc1ccco1 (centres undefined),–,9.37% [at 42.5 µM] (inactive)
O=C(CCCCl)c1ccc(F)cc1,–,36.9% [at 42.5 µM] (inactive)
Oc1cccc(Cl)c1Cl,–,0% (inactive)
CCCCC/C=C\C/C=C\C/C=C\C/C=C\CCCC(=O)NCC(=O)O,–,0.109% [at 42.5 µM] (inactive)
ClC(Cl)C(Cl)(Cl)Cl,–,19.4% (inactive)
Brc1ccc(Oc2ccc(Br)cc2Br)c(Br)c1,–,-2.43% (inactive)
COP(=S)(OC)Oc1nc(Cl)c(Cl)cc1Cl,–,2.38% (inactive)
CC(C)Br,–,-1.34% (inactive)
CC(C)[C@@H](Nc1ccc(C(F)(F)F)cc1Cl)C(=O)OC(C#N)c1cccc(Oc2ccccc2)c1 (some centres undefined),–,1.8% (inactive)
Cc1ccc([N+](=O)[O-])[c]2c1[O][Hg]2,7.5 µM (active),–
COC(=O)/C=C(\C)OP(=O)(OC)OC,–,3.92% (inactive)
COP(=S)(OC)Oc1ccc([N+](=O)[O-])c(C)c1,–,18% (inactive)
CCC[CH2][Sn]([CH2]CCC)([O]C(C)=O)[O]C(C)=O,0.617 µM (active),–
CC#C[C@]1(O)CC[C@H]2[C@@H]3C[C@H](C)C4=CC(=O)CC[C@]4(C)[C@H]3CC[C@@]21C,–,6.27% [at 42.5 µM] (inactive)
CCC(C)Nc1c([N+](=O)[O-])cc(C(C)(C)C)cc1[N+](=O)[O-] (centres undefined),–,22.2% (inactive)
CC1CN1 (centres undefined),–,2.12% (inactive)

# System: not listed separately
# Assay: qHTS assay to identify small molecule phospholipidosis (PLD) inducers (AID 1259344; active means well fitted curve in the direction sought with a large enough effect; an effect the other way counts as inactive or inconclusive)
# Conditions: HepG2 phospholipidosis, LipidTOX Red imaging, 24 h; series mostly up to 38.3 µM; PLD induction: at the top concentration
# Summary of the method: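 Accumulated phospholipid, stained red by LipidTOX during 24 h compound treatment of HepG2 cells at 37 C, is quantified from images as pit number and intensity, normalised per cell using Hoechst-stained nuclei.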
row,SMILES,PLD induction
1,CCCCC/C=C\C/C=C\C/C=C\C/C=C\CCCC(=O)NCC(=O)O,0.136% [at 3.15 µM] (inactive)
2,O=C(N[C@H]1N=C(c2ccccc2F)c2cccc3c2N(CC3)C1=O)c1cc2ccccc2[nH]1,7.43% (inactive)
3,CNC(C)(C)Cc1ccccc1,0.492% [at 15.5 µM] (inactive)

# Reference: PubChem BioAssay (Tox21)
